The whole screen tested about 5,500 compounds, of which about 2,000 (36%) were called active. Roughly 18% stayed inconclusive and do not appear here. Rule as the data show it: active = normalized growth mostly below about 0.91 (no sharp cut-off); inconclusive = no clear call, values can overlap the other calls; inactive = mostly above about 0.92. Some of the results follow.
Assay: chemical genetic growth profiling, strain panel (AID 1159580);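 also: tested at 20 µM; growth read once vehicle control cultures reached saturation at 30 °C; 1 = growth at the plate median or of vehicle wells; lower values mean less growth of the strain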
Settings: S. cerevisiae deletion strains, growth OD

Measured: normalized growth

CC(=O)O[C@@H]1C[C@@]2(C)C(CC[C@@H]2C(C)=O)C2CCC3=CC(=O)CC[C@]3(C)C21 (stereo not given in full)
inactive: locus YAL021C, strain ccr4, hits give low values 0.996 | locus YAL026C, strain drs2, hits give low values 1.03 | locus YAL030W, strain snc1, hits give low values 1.01 | locus YBL061C, strain skt5, hits give low values 1.01 | locus YBR009C, strain hhf1, hits give low values 1.06 | locus YBR023C, strain chs3, hits give low values 1 | locus YBR171W, strain sec66, hits give low values 0.964 | locus YBR231C, strain swc5, hits give low values 1.02 | locus YBR279W, strain paf1, hits give low values 1 | locus YCL011C, strain gbp2, hits give low values 1.02 | locus YCL016C, strain dcc1, hits give low values 1.02 | locus YCL061C, strain MRC1, hits give low values 1.01 | locus YCL069W, strain vba3, hits give low values 1.02 | locus YCR088W, strain abp1, hits give low values 1.02 | locus YDL005C, strain med2, hits give low values 1.01 | locus YDL040C, strain nat1, hits give low values 1.01 | locus YDR001C, strain nth1, hits give low values 0.997 | locus YDR069C, strain doa4, hits give low values 1.02 | locus YDR137W, strain rgp1, hits give low values 0.974 | locus YDR159W, strain sac3, hits give low values 1.02 | locus YDR195W, strain ref2 1.06 | locus YDR297W, strain sur2, hits give low values 1.01 | locus YDR334W, strain swr1, hits give low values 1.03 | locus YDR335W, strain msn5, hits give low values 1 | locus YDR392W, strain spt3, hits give low values 0.863 | locus YEL003W, strain gim4, hits give low values 1.02 | locus YEL037C, strain rad23, hits give low values 1.01 | locus YEL061C, strain CIN8 (second series), hits give low values 1.02 | locus YER015W, strain faa2, hits give low values 1.01 | locus YER016W, strain bim1, hits give low values 1.02 | locus YER111C, strain swi4, hits give low values 1.01 | locus YER155C, strain BEM2 (second series), hits give low values 1.04 | locus YFR010W, strain ubp6, hits give low values 1.02 | locus YGL167C, strain pmr1, hits give low values 1.02 | locus YGL173C, strain kem1, hits give low values 1.03 | locus YGL227W, strain vid30, hits give low values 1.01 | locus YGL240W, strain doc1, hits give low values 1.04 | locus YGL253W, strain hxk2, hits give low values 1 | locus YHR013C, strain ard1, hits give low values 0.974 | locus YHR027C, strain rpn1, hits give low values 1.01 | locus YHR030C, strain SLT2, hits give low values 0.967 | locus YHR079C, strain IRE1, hits give low values 0.985 | locus YHR142W, strain chs7, hits give low values 0.947 | locus YJL092W, strain hpr5, hits give low values 1.01 | locus YJL095W, strain BCK1 (second series), hits give low values 1.02 | locus YJL095W, strain BCK1, hits give low values 0.997 | locus YJL115W, strain asf1, hits give low values 1.01 | locus YJL129C, strain trk1, hits give low values 0.95 | locus YJL154C, strain vps35, hits give low values 1.01 | locus YJL164C, strain tpk1, hits give low values 0.985 | locus YJL166W, strain qcr8, hits give low values 1.01 | locus YJL187C, strain SWE1, hits give low values 1.01 | locus YJR066W, strain TOR1, hits give low values 0.953 | locus YKL160W, strain elf1, hits give low values 0.965 | locus YKR026C, strain gcn3, hits give low values 1.01 | locus YKR091W, strain srl3, hits give low values 1.01 | locus YLL001W, strain dnm1, hits give low values 1.02 | locus YLL026W, hits give low values 1.02 | locus YLL041C, strain sdh2, hits give low values 1 | locus YLR027C, strain aat2, hits give low values 0.998 | locus YLR113W, strain HOG1, hits give low values 1.02 | locus YLR221C, strain rsa3, hits give low values 0.969 | locus YLR258W, strain gsy2, hits give low values 1.04 | locus YLR262C, strain YPT6 (second series), hits give low values 0.964 | locus YLR320W, strain mms22, hits give low values 0.97 | locus YLR342W, strain FKS1, hits give low values 1.02 | locus YLR357W, strain rsc2, hits give low values 1.03 | locus YLR370C, strain arc18, hits give low values 1 | locus YLR384C, strain iki3, hits give low values 1.01 | locus YML120C, strain ndi1, hits give low values 0.981 | locus YMR058W, strain fet3, hits give low values 1.01 | locus YMR125W, strain sto1, hits give low values 1.02 | locus YMR129W, hits give low values 1.01 | locus YMR205C, strain PFK2, hits give low values 1.05 | locus YMR231W, strain pep5, hits give low values 1.02 | locus YNL071W, strain lat1, hits give low values 0.97 | locus YNL183C, strain NPR1, hits give low values 0.984 | locus YNL209W, strain ssb2, hits give low values 1 | locus YNL248C, strain rpa49, hits give low values 0.953 | locus YNL322C, strain KRE1 (second series), hits give low values 1.01 | locus YNR049C, strain mso1, hits give low values 1.01 | locus YOR001W, strain rrp6, hits give low values 0.947 | locus YOR070C, strain gyp1, hits give low values 1.01 | locus YOR080W, strain dia2, hits give low values 1.01 | locus YOR083W, strain WHI5, hits give low values 0.953 | locus YOR106W, strain vam3, hits give low values 0.974 | locus YOR231W, strain MKK1, hits give low values 0.979 | locus YOR265W, strain rbl2, hits give low values 1 | locus YOR270C, strain vph1, hits give low values 0.999 | locus YOR290C, strain snf2, hits give low values 0.98 | locus YPL051W, strain arl3, hits give low values 0.976 | locus YPL078C, strain atp4, hits give low values 0.97 | locus YPL106C, strain sse1, hits give low values 1.03 | locus YPL240C, strain hsp82, hits give low values 0.984 | locus YPL256C, strain CLN2, hits give low values 0.973
